# Test results: PMC7862700, “An all-to-all approach to the identification of sequence-specific readers for epigenetic DNA modifications on cytosine”
# Experiments:
# Experiment in all cases: DAPPL (digital affinity profiling via proximity ligation, sequencing); 10 mM Tris-HCl pH 7.5, 50 mM NaCl, 1 mM DTT, 4% glycerol, room temperature, 30 min; GST-TFs on glutathione beads, 16-mer random dsDNA library, 0.1% formaldehyde crosslink after washing; high values mean tight binding
# FEV = molecular target: T1, FEV (Homo sapiens, UniProt Q99581 1-238); details: protein: recombinant; tags: N-terminal GST; dsDNA, one strand shown
# T1 sequence: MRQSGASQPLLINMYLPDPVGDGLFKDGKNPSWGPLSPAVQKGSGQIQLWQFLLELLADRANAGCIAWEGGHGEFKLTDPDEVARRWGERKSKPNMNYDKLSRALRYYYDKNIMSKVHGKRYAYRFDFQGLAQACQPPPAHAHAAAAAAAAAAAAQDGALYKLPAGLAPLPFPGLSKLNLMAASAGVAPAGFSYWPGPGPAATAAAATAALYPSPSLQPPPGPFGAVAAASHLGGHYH
# Procedure, shortened: (§1)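 Pools of DNA-barcoded human transcription factors, expressed in yeast as GST fusions on glutathione beads and combined with a tag-only sample, were incubated with 200 nmole of a 16-mer random double-stranded DNA library. Incubation took 30 min at room temperature in Tris/NaCl/DTT/glycerol buffer and was followed by washing, 0.1% formaldehyde crosslinking, proximity ligation (BsaI/T4 ligase, 1 h, 37 °C), PCR amplification and sequencing on an Illumina NextSeq500. Binding signal is the ratio of a hexamer's read frequency for a factor to its frequency for the tag-only sample.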
# ETV5 = ETV5 (Homo sapiens, UniProt P41161 1-510); details: protein: recombinant; tags: N-terminal GST; dsDNA, one strand shown
# Chain of ETV5 (P41161 whole entry): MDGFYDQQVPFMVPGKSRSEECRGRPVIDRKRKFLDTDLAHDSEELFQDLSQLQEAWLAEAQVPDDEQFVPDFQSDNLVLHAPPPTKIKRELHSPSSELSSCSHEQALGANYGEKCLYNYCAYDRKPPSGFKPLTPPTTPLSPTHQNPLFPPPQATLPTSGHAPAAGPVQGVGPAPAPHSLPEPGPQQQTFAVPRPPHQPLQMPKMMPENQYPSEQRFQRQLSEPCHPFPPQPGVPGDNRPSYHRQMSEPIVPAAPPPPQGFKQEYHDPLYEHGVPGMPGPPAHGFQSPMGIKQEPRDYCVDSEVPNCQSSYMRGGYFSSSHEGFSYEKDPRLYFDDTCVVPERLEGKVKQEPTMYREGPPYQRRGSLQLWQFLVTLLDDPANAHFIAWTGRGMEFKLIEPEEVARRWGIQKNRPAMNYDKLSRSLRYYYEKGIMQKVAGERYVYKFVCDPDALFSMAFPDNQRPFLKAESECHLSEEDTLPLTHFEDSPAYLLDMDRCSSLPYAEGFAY
# Procedure, shortened: as §1
# HSF1 = HSF1 (Homo sapiens, UniProt Q00613 1-529); details: protein: recombinant; tags: N-terminal GST; chain copies: 3; dsDNA, one strand shown
# Chain of HSF1 (Q00613 whole entry): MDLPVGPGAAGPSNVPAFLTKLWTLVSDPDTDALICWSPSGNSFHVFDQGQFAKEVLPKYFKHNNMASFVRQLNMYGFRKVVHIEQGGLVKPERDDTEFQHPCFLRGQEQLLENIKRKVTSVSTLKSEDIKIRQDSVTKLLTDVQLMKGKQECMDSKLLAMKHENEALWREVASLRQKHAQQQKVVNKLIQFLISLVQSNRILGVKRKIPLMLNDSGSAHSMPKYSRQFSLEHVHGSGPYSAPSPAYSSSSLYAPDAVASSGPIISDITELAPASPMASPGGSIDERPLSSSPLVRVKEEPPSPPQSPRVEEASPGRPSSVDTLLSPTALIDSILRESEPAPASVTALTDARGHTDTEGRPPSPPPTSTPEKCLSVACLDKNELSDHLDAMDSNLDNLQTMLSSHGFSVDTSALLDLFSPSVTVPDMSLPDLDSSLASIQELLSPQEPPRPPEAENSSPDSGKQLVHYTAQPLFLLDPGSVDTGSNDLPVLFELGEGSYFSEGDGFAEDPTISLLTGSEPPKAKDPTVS
# Procedure, shortened: as §1
# SPIC = molecular target: T2, SPIC (Homo sapiens, UniProt Q8N5J4 1-248); details: protein: recombinant; tags: N-terminal GST; dsDNA, one strand shown
# T2 sequence: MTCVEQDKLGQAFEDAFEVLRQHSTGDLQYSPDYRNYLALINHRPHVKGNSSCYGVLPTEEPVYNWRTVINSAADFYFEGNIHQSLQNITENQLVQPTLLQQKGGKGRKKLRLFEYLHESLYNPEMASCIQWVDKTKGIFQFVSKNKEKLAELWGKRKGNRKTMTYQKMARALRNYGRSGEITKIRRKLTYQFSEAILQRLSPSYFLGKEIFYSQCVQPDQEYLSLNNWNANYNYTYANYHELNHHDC
# Procedure, shortened: as §1
# ELF4 = ELF4 (Homo sapiens, UniProt Q99607 1-663); details: protein: recombinant; tags: N-terminal GST; dsDNA, one strand shown
# Chain of ELF4 (Q99607 whole entry): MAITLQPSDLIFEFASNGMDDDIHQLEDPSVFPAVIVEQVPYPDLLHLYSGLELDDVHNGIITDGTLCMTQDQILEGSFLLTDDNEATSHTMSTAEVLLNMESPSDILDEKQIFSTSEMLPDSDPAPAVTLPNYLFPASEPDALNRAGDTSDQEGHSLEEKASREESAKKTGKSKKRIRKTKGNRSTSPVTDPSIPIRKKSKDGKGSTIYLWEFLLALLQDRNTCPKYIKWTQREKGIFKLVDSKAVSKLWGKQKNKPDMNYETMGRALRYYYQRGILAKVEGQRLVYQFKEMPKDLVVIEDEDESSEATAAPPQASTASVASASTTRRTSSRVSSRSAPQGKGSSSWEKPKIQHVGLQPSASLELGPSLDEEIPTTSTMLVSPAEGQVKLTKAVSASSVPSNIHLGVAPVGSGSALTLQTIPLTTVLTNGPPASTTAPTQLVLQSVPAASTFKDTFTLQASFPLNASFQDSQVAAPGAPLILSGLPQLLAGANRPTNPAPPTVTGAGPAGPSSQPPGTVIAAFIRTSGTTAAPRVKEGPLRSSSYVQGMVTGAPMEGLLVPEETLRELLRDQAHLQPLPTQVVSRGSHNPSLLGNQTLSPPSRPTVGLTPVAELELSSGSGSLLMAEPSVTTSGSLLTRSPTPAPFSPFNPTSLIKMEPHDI
# Procedure, shortened: as §1
# ELK4 = molecular target: T3, ELK4 (Homo sapiens, UniProt P28324-2 1-405); details: protein: recombinant; tags: N-terminal GST; dsDNA, one strand shown
# T3 sequence: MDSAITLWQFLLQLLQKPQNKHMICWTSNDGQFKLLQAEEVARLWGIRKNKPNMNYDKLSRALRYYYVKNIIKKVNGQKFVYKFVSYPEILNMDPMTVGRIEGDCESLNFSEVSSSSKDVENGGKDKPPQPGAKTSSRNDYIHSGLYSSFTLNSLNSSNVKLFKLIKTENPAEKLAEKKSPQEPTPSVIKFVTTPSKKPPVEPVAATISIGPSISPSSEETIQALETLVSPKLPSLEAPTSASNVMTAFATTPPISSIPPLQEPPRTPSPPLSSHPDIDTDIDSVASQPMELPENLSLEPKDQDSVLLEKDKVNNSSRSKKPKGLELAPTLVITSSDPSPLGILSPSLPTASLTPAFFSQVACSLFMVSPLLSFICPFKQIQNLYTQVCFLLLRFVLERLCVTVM
# Procedure, shortened: as §1
# ETV2 = molecular target: T4, ETV2 (Homo sapiens, UniProt O00321 1-342); details: protein: recombinant; tags: N-terminal GST; dsDNA, one strand shown
# T4 sequence: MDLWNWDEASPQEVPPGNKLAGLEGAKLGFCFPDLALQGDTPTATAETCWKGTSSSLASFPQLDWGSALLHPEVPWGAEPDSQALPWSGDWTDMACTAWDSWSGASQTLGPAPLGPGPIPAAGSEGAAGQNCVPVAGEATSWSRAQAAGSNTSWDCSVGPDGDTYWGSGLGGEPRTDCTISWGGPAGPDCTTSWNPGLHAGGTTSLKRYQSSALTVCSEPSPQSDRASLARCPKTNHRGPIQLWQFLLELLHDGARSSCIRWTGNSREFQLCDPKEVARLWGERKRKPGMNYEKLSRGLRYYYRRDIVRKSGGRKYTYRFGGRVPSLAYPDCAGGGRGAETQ
# Procedure, shortened: as §1
# ELF3 = molecular target: T5, ELF3 (Homo sapiens, UniProt P78545 1-371); details: protein: recombinant; tags: N-terminal GST; dsDNA, one strand shown
# T5 sequence: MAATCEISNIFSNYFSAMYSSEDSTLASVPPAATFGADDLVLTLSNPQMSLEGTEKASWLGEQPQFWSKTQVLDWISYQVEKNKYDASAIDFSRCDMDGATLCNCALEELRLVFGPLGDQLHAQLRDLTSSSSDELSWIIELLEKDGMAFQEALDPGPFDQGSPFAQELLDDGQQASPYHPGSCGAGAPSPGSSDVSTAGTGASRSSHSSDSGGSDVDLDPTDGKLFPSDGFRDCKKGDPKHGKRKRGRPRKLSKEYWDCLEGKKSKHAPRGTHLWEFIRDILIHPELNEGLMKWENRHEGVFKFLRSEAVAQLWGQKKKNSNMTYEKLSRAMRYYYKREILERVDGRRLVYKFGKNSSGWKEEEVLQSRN
# Procedure, shortened: as §1
# CRX = CRX (Homo sapiens, UniProt O43186 1-299); details: protein: recombinant; tags: N-terminal GST; dsDNA, one strand shown
# Chain of CRX (O43186 whole entry): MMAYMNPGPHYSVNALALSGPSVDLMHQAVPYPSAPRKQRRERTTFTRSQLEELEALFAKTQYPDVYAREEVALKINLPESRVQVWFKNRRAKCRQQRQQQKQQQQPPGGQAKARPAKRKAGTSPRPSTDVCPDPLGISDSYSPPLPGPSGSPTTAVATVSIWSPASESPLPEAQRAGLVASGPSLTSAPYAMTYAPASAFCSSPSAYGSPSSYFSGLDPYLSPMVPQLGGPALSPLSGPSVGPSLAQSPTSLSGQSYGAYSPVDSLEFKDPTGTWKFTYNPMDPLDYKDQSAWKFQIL
# Procedure, shortened: as §1
# ETV1 = ETV1 (Homo sapiens, UniProt P50549 1-477); details: protein: recombinant; tags: N-terminal GST; dsDNA, one strand shown
# Chain of ETV1 (P50549 whole entry): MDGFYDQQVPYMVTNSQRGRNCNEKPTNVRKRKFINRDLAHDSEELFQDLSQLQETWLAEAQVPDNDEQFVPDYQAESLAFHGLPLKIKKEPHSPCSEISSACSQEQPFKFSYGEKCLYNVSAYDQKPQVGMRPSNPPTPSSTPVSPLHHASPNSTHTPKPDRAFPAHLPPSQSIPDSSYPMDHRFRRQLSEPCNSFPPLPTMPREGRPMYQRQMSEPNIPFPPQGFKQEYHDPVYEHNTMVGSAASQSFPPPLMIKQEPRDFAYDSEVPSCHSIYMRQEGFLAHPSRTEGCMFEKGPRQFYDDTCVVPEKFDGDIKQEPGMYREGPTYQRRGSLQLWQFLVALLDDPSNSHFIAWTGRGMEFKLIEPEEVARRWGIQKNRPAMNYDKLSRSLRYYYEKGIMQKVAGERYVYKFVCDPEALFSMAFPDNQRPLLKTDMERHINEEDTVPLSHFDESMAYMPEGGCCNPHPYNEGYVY
# Procedure, shortened: as §1
# ERF = molecular target: T6, ERF (Homo sapiens, UniProt P50548 1-548); details: protein: recombinant; tags: N-terminal GST; dsDNA, one strand shown
# T6 sequence: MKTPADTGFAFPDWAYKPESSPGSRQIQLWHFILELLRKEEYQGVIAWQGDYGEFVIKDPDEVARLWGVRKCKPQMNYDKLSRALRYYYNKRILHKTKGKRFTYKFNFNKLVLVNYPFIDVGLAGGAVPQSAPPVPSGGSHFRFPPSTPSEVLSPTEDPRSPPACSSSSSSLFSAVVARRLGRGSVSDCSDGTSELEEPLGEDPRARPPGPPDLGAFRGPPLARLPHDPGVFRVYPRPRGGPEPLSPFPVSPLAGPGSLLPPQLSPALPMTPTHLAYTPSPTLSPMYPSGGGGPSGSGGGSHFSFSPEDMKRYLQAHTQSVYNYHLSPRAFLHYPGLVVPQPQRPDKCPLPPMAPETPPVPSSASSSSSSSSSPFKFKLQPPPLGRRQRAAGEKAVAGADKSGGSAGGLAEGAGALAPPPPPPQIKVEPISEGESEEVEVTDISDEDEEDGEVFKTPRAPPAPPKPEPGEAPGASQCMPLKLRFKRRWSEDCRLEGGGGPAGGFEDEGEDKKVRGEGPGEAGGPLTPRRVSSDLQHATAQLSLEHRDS
# Procedure, shortened: as §1
# ETV3L = molecular target: T7, ETV3L (Homo sapiens, UniProt Q6ZN32 1-361); details: protein: recombinant; tags: N-terminal GST; dsDNA, one strand shown
# T7 sequence: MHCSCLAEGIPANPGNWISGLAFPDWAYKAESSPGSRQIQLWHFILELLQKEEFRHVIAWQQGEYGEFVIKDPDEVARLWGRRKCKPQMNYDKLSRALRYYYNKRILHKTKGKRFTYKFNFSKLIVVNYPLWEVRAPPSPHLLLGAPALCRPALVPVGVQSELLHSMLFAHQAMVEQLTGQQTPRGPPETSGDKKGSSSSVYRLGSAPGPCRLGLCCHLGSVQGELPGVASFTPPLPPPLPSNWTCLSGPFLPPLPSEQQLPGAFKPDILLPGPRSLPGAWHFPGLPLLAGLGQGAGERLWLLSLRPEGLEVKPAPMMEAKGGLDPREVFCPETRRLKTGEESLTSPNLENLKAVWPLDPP
# Procedure, shortened: as §1
# ETS2 = molecular target: T8, ETS2 (Homo sapiens, UniProt P15036 1-469); details: protein: recombinant; tags: N-terminal GST; dsDNA, one strand shown
# T8 sequence: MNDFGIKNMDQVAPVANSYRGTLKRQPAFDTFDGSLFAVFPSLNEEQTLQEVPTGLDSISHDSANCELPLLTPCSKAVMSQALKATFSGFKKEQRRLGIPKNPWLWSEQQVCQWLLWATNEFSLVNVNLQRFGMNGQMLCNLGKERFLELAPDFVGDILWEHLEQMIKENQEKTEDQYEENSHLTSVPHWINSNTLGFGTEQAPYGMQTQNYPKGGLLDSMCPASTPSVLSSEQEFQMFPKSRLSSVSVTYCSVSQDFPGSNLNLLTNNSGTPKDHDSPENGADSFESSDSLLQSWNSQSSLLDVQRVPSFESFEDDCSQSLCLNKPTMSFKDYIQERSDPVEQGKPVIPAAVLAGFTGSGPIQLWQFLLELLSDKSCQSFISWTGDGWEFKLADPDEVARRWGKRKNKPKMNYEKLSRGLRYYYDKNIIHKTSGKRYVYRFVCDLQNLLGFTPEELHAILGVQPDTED
# Procedure, shortened: as §1
# SPDEF = molecular target: T9, SPDEF (Homo sapiens, UniProt O95238 1-335); details: protein: recombinant; tags: N-terminal GST; dsDNA, one strand shown
# T9 sequence: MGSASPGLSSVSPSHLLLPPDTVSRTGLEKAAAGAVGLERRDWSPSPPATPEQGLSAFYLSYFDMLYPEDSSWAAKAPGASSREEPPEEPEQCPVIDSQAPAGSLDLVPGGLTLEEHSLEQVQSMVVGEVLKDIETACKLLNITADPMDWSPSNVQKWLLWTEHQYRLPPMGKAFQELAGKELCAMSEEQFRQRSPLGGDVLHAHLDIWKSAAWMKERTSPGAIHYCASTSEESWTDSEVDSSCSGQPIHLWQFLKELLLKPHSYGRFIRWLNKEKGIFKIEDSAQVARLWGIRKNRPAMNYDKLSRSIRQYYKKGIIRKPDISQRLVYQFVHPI
# Procedure, shortened: as §1
# ETV7 = molecular target: T10, ETV7 (Homo sapiens, UniProt Q9Y603 1-341); details: protein: recombinant; tags: N-terminal GST; dsDNA, one strand shown
# T10 sequence: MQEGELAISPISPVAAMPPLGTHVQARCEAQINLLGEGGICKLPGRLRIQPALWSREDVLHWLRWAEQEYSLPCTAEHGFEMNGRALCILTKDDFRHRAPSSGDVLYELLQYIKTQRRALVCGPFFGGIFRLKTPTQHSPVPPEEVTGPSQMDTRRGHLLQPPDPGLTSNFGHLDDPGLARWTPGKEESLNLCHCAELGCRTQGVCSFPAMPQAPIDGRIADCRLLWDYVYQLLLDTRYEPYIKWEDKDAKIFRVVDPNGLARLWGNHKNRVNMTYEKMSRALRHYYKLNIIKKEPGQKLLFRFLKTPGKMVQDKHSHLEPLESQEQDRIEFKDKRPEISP
# Procedure, shortened: as §1
# ELF5 = molecular target: T11, ELF5 (Homo sapiens, UniProt Q9UKW6-2 1-255); details: protein: recombinant; tags: N-terminal GST; dsDNA, one strand shown
# T11 sequence: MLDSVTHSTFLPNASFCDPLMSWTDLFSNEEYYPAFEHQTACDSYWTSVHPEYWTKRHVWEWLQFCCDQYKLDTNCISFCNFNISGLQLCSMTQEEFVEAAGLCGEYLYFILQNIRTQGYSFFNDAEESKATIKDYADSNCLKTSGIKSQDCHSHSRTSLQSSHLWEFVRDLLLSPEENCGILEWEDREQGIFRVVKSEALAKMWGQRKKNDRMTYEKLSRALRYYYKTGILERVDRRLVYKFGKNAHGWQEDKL
# Procedure, shortened: as §1
# ETV3 = molecular target: T12, ETV3 (Homo sapiens, UniProt P41162-2 1-143); details: protein: recombinant; tags: N-terminal GST; dsDNA, one strand shown
# T12 sequence: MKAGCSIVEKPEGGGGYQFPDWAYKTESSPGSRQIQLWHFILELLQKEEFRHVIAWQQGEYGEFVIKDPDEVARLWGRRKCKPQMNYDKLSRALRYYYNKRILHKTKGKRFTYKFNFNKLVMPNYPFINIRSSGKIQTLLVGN
# Procedure, shortened: as §1
# ETV6 = ETV6 (Homo sapiens, UniProt P41212 1-452); details: protein: recombinant; tags: N-terminal GST; dsDNA, one strand shown
# Chain of ETV6 (P41212 whole entry): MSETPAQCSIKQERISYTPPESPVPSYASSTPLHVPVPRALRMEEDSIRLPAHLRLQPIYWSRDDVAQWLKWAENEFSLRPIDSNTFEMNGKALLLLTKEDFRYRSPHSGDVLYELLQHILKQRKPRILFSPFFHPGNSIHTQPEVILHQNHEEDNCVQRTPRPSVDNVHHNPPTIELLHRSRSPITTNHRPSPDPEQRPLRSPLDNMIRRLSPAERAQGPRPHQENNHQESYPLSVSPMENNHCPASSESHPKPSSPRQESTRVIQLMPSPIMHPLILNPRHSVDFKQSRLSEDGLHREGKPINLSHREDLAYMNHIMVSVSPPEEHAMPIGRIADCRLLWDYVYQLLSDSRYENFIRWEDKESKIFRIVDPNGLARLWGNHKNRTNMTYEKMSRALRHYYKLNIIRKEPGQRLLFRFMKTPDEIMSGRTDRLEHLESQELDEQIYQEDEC
# Procedure, shortened: as §1
sequence,measurement,setting,value
CGTAAT,binding signal,FEV,"1.19 fold enrichment (6-mer frequency, TF over GST control)"
same,binding signal,ETV5,"1.21 fold enrichment (6-mer frequency, TF over GST control)"
same,binding signal,HSF1,"1.5 fold enrichment (6-mer frequency, TF over GST control)"
same,binding signal,SPIC,"1.14 fold enrichment (6-mer frequency, TF over GST control)"
same,binding signal,ELF4,"1.22 fold enrichment (6-mer frequency, TF over GST control)"
same,binding signal,ELK4,"1.17 fold enrichment (6-mer frequency, TF over GST control)"
same,binding signal,ETV2,"1.17 fold enrichment (6-mer frequency, TF over GST control)"
same,binding signal,ELF3,"1.29 fold enrichment (6-mer frequency, TF over GST control)"
same,binding signal,CRX,"1.94 fold enrichment (6-mer frequency, TF over GST control)"
same,binding signal,ETV1,"1.24 fold enrichment (6-mer frequency, TF over GST control)"
same,binding signal,ERF,"1.24 fold enrichment (6-mer frequency, TF over GST control)"
same,binding signal,ETV3L,"1.25 fold enrichment (6-mer frequency, TF over GST control)"
same,binding signal,ETS2,"1.14 fold enrichment (6-mer frequency, TF over GST control)"
same,binding signal,SPDEF,"1.19 fold enrichment (6-mer frequency, TF over GST control)"
same,binding signal,ETV7,"1.19 fold enrichment (6-mer frequency, TF over GST control)"
same,binding signal,ELF5,"1.2 fold enrichment (6-mer frequency, TF over GST control)"
same,binding signal,ETV3,"1.19 fold enrichment (6-mer frequency, TF over GST control)"
same,binding signal,ETV6,"1.2 fold enrichment (6-mer frequency, TF over GST control)"
